Screening results as filed in PubChem BioAssay.
Compounds with a hit are over-represented: about 3.2% of the library has one in this group of screens.
Rv3671c protease: Rv3671c (M. tuberculosis) protease inhibition; inhibition, % at 5.96 µM; hit rate 0.048% among 320,000; AID 2606; in the data active means inhibition above about 38%;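 further: extracellular domain of Rv3671c used as enzyme; 0% = enzyme with DMSO and 100% = no enzyme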
SSB-PriA inh: inhibitors of Klebsiella pneumoniae PriA binding to SSB C-terminal tail. AlphaScreen SSBct-PriA binding, biotinylated peptide. inhibition, % at 33 µM. hit rate 0.6% among 430,000. AID 1272365; in the data active means inhibition mostly above about 37%, no sharp cut-off; inactive means mostly below about 20%;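 further: plate controls were negative control peptide for no effect and reference peptide for full effect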
GDH-TPI counter: inhibits GDH-TPI coupling enzymes, artifact for Mtb FBA screen. inhibition, % at 4.8 µM. hit rate 1.2% among 360,000. GDH-TPI coupled enzyme counterscreen, NADH absorbance. AID 588335; in the data active means inhibition above about 30%;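 further: 0% = DMSO wells and 100% = wells lacking the enzyme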
UGM FP inh: Mtb UDP-galactopyranose mutase inhibition; inhibition, % at 10 µM; P9WIQ1; purified UGM, fluorescence polarization probe displacement; hit rate 0.06% among 320,000; in the data active means inhibition above about 10%, passing the limit was not always enough
Mtb bLac sens: beta-lactam sensitization of Mtb H37Rv. M. tuberculosis H37Rv growth with meropenem, percent inhibition. inhibition, % at 25 µM. hit rate 0.27% among 330,000. AID 434955; call rule not given here;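 further: growth measured after seven days incubation then overnight dye step; 0% = bacteria only wells and 100% = bacteria with antibiotic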
FBA Mtb inh: inhibitors of M. tuberculosis fructose-bisphosphate aldolase. P9WQA3. purified M. tuberculosis FBA, fluorescence read-out. inhibition, % at 1 µM. hit rate 2.3% among 360,000. AID 588726; in the data active means inhibition above about 27%;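 further: 0% = vehicle and 100% = reference inhibitor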
Target sequence (P9WQA3 whole entry, looked up): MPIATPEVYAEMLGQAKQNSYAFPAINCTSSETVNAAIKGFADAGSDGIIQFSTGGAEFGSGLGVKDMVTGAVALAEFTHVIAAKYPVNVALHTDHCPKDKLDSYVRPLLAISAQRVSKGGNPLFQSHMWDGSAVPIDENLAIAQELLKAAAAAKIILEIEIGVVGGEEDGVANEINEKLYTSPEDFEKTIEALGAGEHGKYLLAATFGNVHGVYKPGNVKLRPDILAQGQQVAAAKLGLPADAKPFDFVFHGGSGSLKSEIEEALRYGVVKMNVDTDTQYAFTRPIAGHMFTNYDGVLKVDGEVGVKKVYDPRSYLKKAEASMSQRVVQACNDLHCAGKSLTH
Numbers without * were called inactive; i = inactive; . = no result given; + = active, no number; ! = not confirmed by another sample.

SMILES | Rv3671c protease | SSB-PriA inh | GDH-TPI counter | UGM FP inh | Mtb bLac sens | FBA Mtb inh
Cc1cc(C)n2cc(CSCC(=O)O)nc2n1 | 1 | -3 | 12 | 1 | -1 | 123*
COc1ccc(-c2cc3ccc(OCC(=O)NCC4CCC(C(=O)O)CC4)cc3oc2=O)cc1 (centres undefined) | -2 | -14 | 42* | 0 | 1 | 178*
CCOc1ccc(-c2cc(=O)n(CC(=O)OC)cn2)cc1 | . | 2 | . | . | . | .
CCCc1cc(=O)oc2cc(C)cc(OCC(=O)N[C@@H](CSCc3ccccc3)C(=O)O)c12 | -11 | -1 | 6 | 2 | -4 | 39*
O=C(Nc1nc(-c2ccccn2)cs1)C12CC3CC(CC(O)(C3)C1)C2 | -5 | 76* | 2 | 4 | 85 | 3
COc1cc(/C=N/NC(N)=S)ccc1OCC(=O)N1CCOCC1 | -7 | . | 31* | . | 31 | 0
O=C(Nc1nc(-c2ccccn2)cs1)C1CC(=O)N(c2ccc3c(c2)OCCO3)C1 (centres undefined) | -6 | 78* | 23 | 5 | 87 | 2
CCOc1ccc(/C=N/NC(=O)c2ccc3nc[nH]c3c2)cc1OC | . | . | 42* | . | . | 4
O=C(N/N=C/c1cccc2cccnc12)c1ccccc1O | 12 | + | 21 | 2 | 99 | -2
O=C(NN=Cc1ccc(O)c(O)c1)c1ccccc1 | . | . | . | . | . | 7
O=C(CN1CCN(c2ccccc2F)CC1)N1CCc2ccccc21 | 0 | -12 | -9 | -1 | -2 | -9
CC(C)(C)C(=O)c1sc(Nc2ccccc2)nc1N | 9 | 40* | 40* | -2 | 14 | -3
Clc1ccc(-c2csc(Nc3nc4cc5c(cc4s3)OCO5)n2)s1 | . | -12 | . | . | . | .
CN(C)c1ccc(C(=O)N/N=C/c2ccccn2)cc1 | 5 | . | 35* | 2 | 84 | 1
CC(C)CCn1c(=O)c2ccc(C(=O)NC3CCCCC3)cc2n2c(=O)n(C)nc12 | . | -6 | . | . | . | .
COc1ccc(-c2cn3c(C)c(C(=O)NCCn4nc(-c5cccs5)ccc4=O)sc3n2)cc1 | . | -16 | . | . | . | .
C=CCN1C(=O)/C(=C2\SC(=Nc3ccc(F)cc3)NC2=O)c2ccccc21 | . | -6 | . | . | . | .
CCCc1cc(=O)oc2cc(OCc3ccc(C(=O)O)cc3)ccc12 | -1 | -14 | 13 | 7 | 1 | 48*
Cc1nc(C(=O)Nc2nc(-c3ccccn3)cs2)nn1-c1ccc(F)cc1 | . | 90* | . | . | . | .
O=C(Cc1csc(SCc2ccc(Cl)cc2)n1)NC1CC1 | . | -7 | . | . | . | .
COC(=O)c1scc(-c2ccc(C)cc2)c1S(=O)(=O)Nc1ccc(C)c(Cl)c1 | . | 2 | . | . | . | .
O=S(=O)(O)c1cc2oc(-c3ccccc3)nc2c2ccccc12 | 4 | 2 | 19 | 0 | -2 | +
C=C(C)COc1ccc2c(C)c(C)c(=O)oc2c1OCC(=C)C | 1 | -2 | -6 | -3 | . | 12
OCc1ccc(-c2cncc3nccn23)cc1 | . | . | 13 | . | . | +
O=C(NC(c1ccccc1)c1ccccc1)N1CCC(Oc2cccnn2)CC1 | . | -6 | . | . | . | .
SMILES | Rv3671c protease | SSB-PriA inh | GDH-TPI counter | UGM FP inh | Mtb bLac sens | FBA Mtb inh
CCOC(=O)c1[nH]c2ccc(OC)cc2c1NC(=O)c1ccc2c(c1)OCO2 | -7 | -9 | 6 | -1 | -4 | -3
CCOC(=O)N1CCCCC(c2ccc(F)cc2)C1 (centres undefined) | . | -41 | . | . | . | .
CN(C)c1ccc(/C=C2\CCC/C(=C\c3ccccc3)C2=O)cc1 | -23 | 2 | -14 | 0 | 3 | -10
COc1ccccc1NC(=O)c1sc(=S)n(-c2ccc(Cl)cc2)c1N | . | 36* | . | . | . | .
CCOC(=O)c1sc(NC(=O)c2ccco2)nc1-c1ccccc1 | 15 | -3 | 35* | 1 | 0 | 1
O=C(CSC1=Nc2cccnc2Nc2ccccc21)N1CCN(c2ccccc2)CC1 | . | 38* | . | . | . | .
Cc1nc(C)c(-c2ccc(=O)n(CCNC(=O)c3c(-c4ccccc4Cl)noc3C)n2)s1 | . | 37* | . | . | . | .
Cc1ccc(/C=N/Nc2cc(C)nc(N3CCOCC3)n2)cc1 | 11 | i | 31* | -2 | 0 | -2
O=C(O)c1ccc2ccccc2c1O | . | -3 | . | . | . | .
CCOC(=O)N1CCC(NC(=O)Cc2csc(NC(=O)c3ccc(=O)[nH]c3)n2)CC1 | . | -7 | . | . | . | .
CCCN(CCC)CCNC(=O)CCC(=O)Nc1ccc2nc(N3CCOCC3)cc(C)c2c1 | -10 | -11 | 10 | -1 | 6 | 127*
CCCn1c(-c2ccc[nH]c2=O)nc2cc(C)c(C)cc21 | 6 | 7 | 2 | 0 | -2 | 115*
